{"source": "PubChem BioAssay (EPA / NIEHS)", "note": "“And” between values parts separate entries of the source, which are not always exact repeats. Equal entries are not always repeated. The source made the active and inactive calls. Rule for the calls: active = hit-call score of the fitted dose curve at least 0.9, where 1 is the maximum; inactive = score below 0.9.", "data": [{"read-out": "CD38, CD38 (gene 952)", "assay": "BSK_SAg_CD38: BioMAP Diversity Plus: SAg Assay for CD38 Biomarker Activity (AID 2283087)", "conditions": "primary human HUVEC with PBMC; actives raise or lower the signal", "method": "BSK_SAg is a cell-based, multiplexed-readout assay that uses umbilical vein endothelium and peripheral blood mononuclear cells, a human vascular primary cell co-culture, with measurements taken at 24 hours after chemical dosing in a 96-well plate.BSK_SAg_CD38 is one of 10 assay component(s) measured or calculated from the BSK_SAg assay. It is designed to make measurements of enzyme-linked immunosorbent assay, a form of binding reporter, as detected with fluorescence intensity signals by Enzyme-linked immunosorbent assay technology.Data from the assay component BSK_SAg_CD38 was analyzed into 1 assay endpoint. This assay endpoint, BSK_SAg_CD38, was analyzed with bidirectional fitting relative to DMSO as the negative control and baseline of activity. Using a type of binding reporter, gain or loss-of-signal activity can be used to understand changes in the signaling as they relate to the gene CD38. Furthermore, this assay endpoint can be referred to as a primary readout, because this assay has produced multiple assay endpoints where this one serves a signaling function. To generalize the intended target to other relatable targets, this assay endpoint is annotated to the cytokine intended target family, where the subfamily is other cytokine.\nThe levels of cell surface (or secreted, indicated by the prefix \"s\") biomarker endpoints were measured by ELISA. Overt cytotoxicity to cells in confluent adherent cultures (all systems other than the BT system) was assessed by measuring total protein levels using sulforhodamine B (SRB) staining in parallel cultures at the time of biomarker measurements, indicated as SRB endpoints. For proliferation assays for adherent cell types, individual cell types are cultured at sub-confluence and relative cell numbers quantified by SRB staining at time points optimized for each system (48 h: 3C and CASM3C systems; 72 h: BT and HDF3CGF systems; 96 h: SAg system). SRB was performed by staining cells with 0.1% SRB after fixation with 10% TCA and reading wells at 560 nm.Viability and proliferation of PBMC (T cells) was quantified by Alamar Blue reduction for the SAg and BT systems. For PBMC viability (referred to as PBMC Cytotoxicity within the assay endpoint names), cells were plated (75,000/well in a 96-well plate) and then chemical samples added for 1 h before addition of activators, SEB and TSST-1 (20 ng/mL final concentration each). Cells were incubated for 90 h. Then, Alamar Blue (20 uL/well) (Invitrogen, Cat DAL1100) was added for 6 h, and the plates were read with a fluorescence microplate reader at 546/580 nm (excitation/emission). For PBMC proliferation, cells were plated and activated as above but incubated for only 16 h prior to addition of Alamar Blue. Plates were read after 6 h.", "values": [{"smiles": "CCOC(=O)CC(SP(=O)(OC)OC)C(=O)OCC", "note": "(stereo not given)", "outcome": "inactive"}, {"smiles": "CC(Oc1cccc(Cl)c1)C(=O)O", "note": "(stereo not given)", "outcome": "inactive"}, {"smiles": "CCCCN(CC)c1c([N+](=O)[O-])cc(C(F)(F)F)cc1[N+](=O)[O-]", "AC50": "27.9 µM (active)"}, {"smiles": "CC[C@H](C)[C@H]1O[C@]2(C=C[C@@H]1C)C[C@@H]1C[C@@H](C/C=C(\\C)[C@@H](O[C@H]3C[C@H](OC)[C@@H](O[C@H]4C[C@H](OC)[C@@H](NC)[C@H](C)O4)[C@H](C)O3)[C@@H](C)/C=C/C=C3\\CO[C@@H]4[C@H](O)C(C)=C[C@@H](C(=O)O1)[C@]34O)O2", "AC50": "3.25 µM (active)"}, {"smiles": "CC(C1CC1)C(O)(Cn1cncn1)c1ccc(Cl)cc1", "note": "(stereo not given)", "outcome": "inactive"}, {"smiles": "O=C(O)c1cc(Oc2ccc(C(F)(F)F)cc2Cl)ccc1[N+](=O)[O-]", "outcome": "inactive"}, {"smiles": "CCOP(=S)(OCC)Oc1ccc2c(C)c(Cl)c(=O)oc2c1", "outcome": "inactive"}, {"smiles": "CCOP(=O)(SC(C)CC)N1CCSC1=O", "note": "(stereo not given)", "outcome": "inactive"}, {"smiles": "CCOP(=S)(Oc1cnc(C(C)(C)C)nc1)OC(C)C", "note": "(stereo not given)", "AC50": "36.2 µM (active)"}, {"smiles": "CCCSP(=O)(OCC)Oc1ccc(Br)cc1Cl", "note": "(stereo not given)", "AC50": "30.5 µM (active)"}, {"smiles": "CCOP(=O)(NC(C)C)Oc1ccc(SC)c(C)c1", "note": "(stereo not given)", "outcome": "inactive"}, {"smiles": "C#CC(C)(C)NC(=O)c1cc(Cl)cc(Cl)c1", "outcome": "inactive"}, {"smiles": "CCCCOC(=O)c1ccccc1C(=O)O", "outcome": "inactive"}, {"smiles": "CNC(=O)ON=C(C)SC", "outcome": "inactive"}, {"smiles": "CCOP(=S)(OCC)Oc1cc(C)nc(C(C)C)n1", "outcome": "inactive"}, {"smiles": "CCOP(=O)(OCC)Oc1cc(C)nc(C(C)C)n1", "outcome": "inactive"}, {"smiles": "CCc1cnc(C2=NC(C)(C(C)C)C(=O)N2)c(C(=O)O)c1", "note": "(stereo not given)", "outcome": "inactive"}, {"smiles": "CC(C)=CC1C(C(=O)OCN2C(=O)C3=C(CCCC3)C2=O)C1(C)C", "note": "(stereo not given)", "AC50": "32.2 µM (active)"}, {"smiles": "C[N+]1(C)CCCCC1", "outcome": "inactive"}, {"smiles": "CSC1=N[C@@](C)(c2ccccc2)C(=O)N1Nc1ccccc1", "AC50": "14.3 µM (active)"}, {"smiles": "N#CSCSC#N", "AC50": "5.28 µM (active)"}, {"smiles": "CCC(CC)Nc1c([N+](=O)[O-])cc(C)c(C)c1[N+](=O)[O-]", "AC50": "28.5 µM (active)"}, {"smiles": "COP(=O)(OC)SCn1c(=O)oc2cc(Cl)cnc21", "AC50": "21.4 µM (active)"}, {"smiles": "CCOP(=S)(OCC)OC(Cl)C(Cl)(Cl)Cl", "note": "(stereo not given)", "AC50": "30.8 µM (active)"}, {"smiles": "Cc1nn(-c2cc(NS(C)(=O)=O)c(Cl)cc2Cl)c(=O)n1C(F)F", "outcome": "inactive"}, {"smiles": "CCCSP(=O)(OCC)SCCC", "outcome": "inactive"}, {"smiles": "CCNc1nc(Cl)nc(NC(C)(C)C#N)n1", "outcome": "inactive"}, {"smiles": "CCCCSP(=O)(SCCCC)SCCCC", "AC50": "20 µM (active)"}, {"smiles": "CC(C)N(C(=O)SCC(Cl)=C(Cl)Cl)C(C)C", "AC50": "31.3 µM (active)"}, {"smiles": "Cc1cc(C2CC2)nc(Nc2ccccc2)n1", "outcome": "inactive"}, {"smiles": "CN1COCN(Cc2cnc(Cl)s2)C1=N[N+](=O)[O-]", "outcome": "inactive"}, {"smiles": "S=C1NCCN1", "outcome": "inactive"}, {"smiles": "CCOP(=S)(OCC)SCCSCC", "outcome": "inactive"}, {"smiles": "CC(=NC#N)N(C)Cc1ccc(Cl)nc1", "outcome": "inactive"}, {"smiles": "O=[N+]([O-])c1cc(C(F)(F)F)c(Cl)c([N+](=O)[O-])c1Nc1ncc(C(F)(F)F)cc1Cl", "AC50": "1.35 µM (active) and 2.58 µM (active)"}, {"smiles": "CC1(C(=O)Nc2ccc(O)c(Cl)c2Cl)CCCCC1", "outcome": "inactive"}, {"smiles": "COP(=O)(NC(C)=O)SC", "note": "(stereo not given)", "outcome": "inactive"}, {"smiles": "CC(COc1ccc(Oc2ccccc2)cc1)Oc1ccccn1", "note": "(stereo not given)", "outcome": "inactive"}, {"smiles": "CCc1cccc(C)c1N(C(=O)CCl)C(C)COC", "note": "(stereo not given)", "outcome": "inactive"}, {"smiles": "Nc1nc(N)nc(NC2CC2)n1", "outcome": "inactive"}]}]}
